This is a sample that favours compounds with a hit; in the whole collection about 3.5% have one here.
GPR151 ag – activators of human GPR151 | PathHunter beta-arrestin GPR151 cells, luminescence | activation, % at 11.2 µM | Q8TDV0 | 650,000 compounds, 1% hits; in the data active means activation above about 4.9%;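 further: 0% = median of compound wells and 100% = cells with positive control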
Target sequence (Q8TDV0 whole entry, looked up): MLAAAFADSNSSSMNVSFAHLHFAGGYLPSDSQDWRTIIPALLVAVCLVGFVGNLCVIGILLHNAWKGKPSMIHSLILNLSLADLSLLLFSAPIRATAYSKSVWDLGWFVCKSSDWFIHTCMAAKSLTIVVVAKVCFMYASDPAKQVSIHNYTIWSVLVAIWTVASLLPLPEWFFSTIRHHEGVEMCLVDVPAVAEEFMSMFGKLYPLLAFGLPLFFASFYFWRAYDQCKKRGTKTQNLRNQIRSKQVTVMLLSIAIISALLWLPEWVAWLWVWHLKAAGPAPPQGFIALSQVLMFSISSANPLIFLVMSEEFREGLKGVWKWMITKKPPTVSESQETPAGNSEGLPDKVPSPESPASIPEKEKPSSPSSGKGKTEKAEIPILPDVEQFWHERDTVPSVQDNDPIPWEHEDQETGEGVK
TEAD-YAP block – TEAD-YAP interaction inhibition; HEK-TIYL cells, TEAD-Gal4/YAP UAS-luciferase luminescence; 640,000 compounds, 1.4% hits; inhibition, % at 9.12 µM; in the data active means inhibition above about 32%;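 further: 0% = median of test compound wells and 100% = reference inhibitor wells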
FBW7 activator – human FBW7 E3 ligase activation, primary screen | AlphaScreen FBW7–phospho-cyclin E peptide binding, activator screen | normalized activity (activation), % at 26.1 µM | 650,000 compounds, 0.13% hits; in the data active means normalized activity above about 1.9%;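 further: purified mutant Fbw7 with reduced substrate affinity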
MITF primary – inhibitors of human MITF. AlphaScreen MITF homodimerization, bead proximity signal. O75030. 650,000 compounds, 0.91% hits. inhibition, % at 2.6 µM; in the data active means inhibition above about 50%;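 further: 0% = vehicle wells with protein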
Active calls of the source: *; ! = not active in a repeat.

SMILES	GPR151 ag	TEAD-YAP block	FBW7 activator	MITF primary
O=C(O)c1ccc(N2N=C(C(F)(F)F)/C(=C/c3cccs3)C2=O)cc1	-1.4	8.6	0.4	22.1
O=C(CSc1nnc(NC(=O)c2cccs2)s1)NCc1cccs1	0.0	-2.6	0.1	25.1
Cc1nc(C)n(-c2ccc(Nc3nccc(-c4cncc5ccccc45)n3)cc2)n1	-1.0	80.9*	0.9	17.3
CCOC(=O)c1c(Cl)nc(Cl)c(Cl)c1Nc1ccc(OC)cc1	1.4	47.3*	0.0	-0.1
CCCNC(=O)c1cc(-c2ccc(Br)cc2)on1	-0.9	-50.1	0.1	-18.6
Cc1cccc(NC(=O)CSc2nsc(SCC(=O)Nc3cccc(C)c3)n2)c1	-0.8	-2.0	0.1	-6.2
c1ccc(CNc2ncnc3c2cnn3-c2ccccc2)cc1	-0.1	11.6	0.0	14.4
CC(=O)Nc1cc(NC(C)=O)cc(C(=O)Nc2nc3c(s2)CCCC3)c1	1.2	52.2*	-0.2	5.6
COc1ccc2c(c1)CC(c1nc3cc(-c4ccnc5[nH]ccc45)c(F)cc3[nH]1)CO2 (centres undefined)	0.8	50.4*	-0.1	-7.3
Cc1ccc(C(=O)c2oc3ccc4c(C)cc(=O)oc4c3c2-c2ccccc2)cc1	-1.5	62.1*	-0.1	-5.4
CCOC(=O)c1c(NC(=O)c2ccccc2Cl)sc2c1CC(C)(C)NC2(C)C	1.7	-16.3	0.0	-2.8
Cc1ccc(-n2c(SCC(=O)NC3CCCCC3)nc3c(sc(=S)n3-c3ccc(C)c(C)c3)c2=O)cc1	2.3	-7.0	0.0	-2.6
O=[N+]([O-])c1cc(-c2ccc(/C=N\n3cnnc3)o2)ccc1O	-2.6	4.8	-0.3	57.6*
CC(=O)c1cccc(-c2ccc3c(c2)COC2(CCN(C)CC2)O3)c1	0.6	-7.7	0.2	13.0
Cc1ccc(Nc2nc(Nc3ccc(C)cc3)nc(SC(=S)N3CCCCC3)n2)cc1	-1.5	-7.0	0.0	-11.4
Cc1nnnn1/C(=C\c1ccccc1)C(=O)N[C@H](c1nc2ccccc2[nH]1)C(C)C	0.0	48.7*	-0.1	5.3
COC(=O)c1c(NC(=O)/C=C\C(=O)O)sc(Cc2ccccc2)c1C	-0.4	32.4*	-0.2	-4.5
COC(=O)C1=C(C)NC(C)=C(C#N)C1c1cccs1 (centres undefined)	-1.1	34.6*!	0.0	-12.2
COc1ccc(-c2nccc(NCCO)n2)cc1	-0.2	-30.5	0.0	15.4
O=C(Nc1c2c(nn1-c1ccc(Cl)cc1)CS(=O)(=O)C2)c1ccc(Cl)cc1	1.2	2.1	0.0	-1.2
Cc1csc(C(C#N)C2=NS(=O)(=O)c3ccccc32)n1 (centres undefined)	-0.2	-19.0	0.1	0.5
CCc1c(C#N)c(N)nc(SCC#N)c1C#N	-0.1	-36.9	2.3*	-5.5
CCc1ccc(NS(=O)(=O)c2ccc3[nH]cc(C(=O)N4CCCCC4)c(=O)c3c2)cc1	0.0	-0.7	-0.4	-4.7
COc1cc(NC(=O)c2sc3nc(C)nc(N4CCN(c5ccccn5)CC4)c3c2C)cc(OC)c1OC	0.6	14.6	-0.3	18.8
Cc1ccc(CCC(=O)Nc2ncc(Cc3ccccc3F)s2)o1	0.0	50.8*	0.0	8.9
SMILES	GPR151 ag	TEAD-YAP block	FBW7 activator	MITF primary
COc1ccc(-n2ncc3c(N4CCCCC4)ncnc32)cc1	-7.9	90.8*	0.4	12.2
COc1ccc(-c2cnc(N3CCC4(CC3)OCCO4)nc2)cc1	0.4	-26.6	0.2	5.2
O=C(Cc1ccc(Br)cc1)N1CCC(c2nc3ccncc3c(=O)[nH]2)C1 (centres undefined)	-1.5	2.2	2.3*	34.6
COc1cc(CNCc2cccc(OC)c2OC)cc(OC)c1	0.5	2.8	0.1	20.6
O=C(CCn1c(=O)oc2ccccc21)Nc1ccc(F)c([N+](=O)[O-])c1	0.3	1.9	-0.4	-7.6
CC(=O)c1c(C)[nH]c(C(=O)OCc2csc(-c3ccccc3)n2)c1C	0.3	32.2*	-0.1	4.1
Cc1ccc(C2c3c(-c4ccc(F)cc4)n[nH]c3C(=O)N2c2ccccc2)cc1 (centres undefined)	0.3	0.5	-0.1	-28.2
CC1(C)CC(=O)C2=C(C1)NC(=S)NC2c1cccc(F)c1 (centres undefined)	0.1	52.3*	-0.1	-1.4
CC(=O)NC(c1cccs1)c1cc([N+](=O)[O-])c2cccnc2c1O (centres undefined)	-0.2	-13.5	-0.4	78.8*
CCOC(=O)CCCCC(=O)c1[nH]c(=O)[nH]c1CNc1ccc(Br)cc1	-1.7	2.6	0.9	27.4
CN(C)c1ccc(C2N(O)C3CCCCC3N2O)cc1 (centres undefined)	-0.6	33.6*	-0.2	-1.8
O=C(COc1ccc(Br)cc1Cl)Nc1nccs1	-8.2	91.6*	0.7	11.5
COc1ccc(NC(=O)C(C)C2SC(=O)NC2=O)cc1 (centres undefined)	0.5	-7.2	0.0	11.7
Nc1nc(Nc2ccc(N3CCOCC3)cc2)cc(Nc2ccncn2)n1	-1.0	4.5	0.0	-2.5
COc1cc(/C=N/N=c2\sc3ccccc3n2C)c([N+](=O)[O-])cc1OC	-2.4	4.2	-0.1	13.1
COc1cc(Nc2nc(NC3CCN(Cc4ccccc4)CC3)c3ncn(-c4ccccc4)c3n2)cc(OC)c1OC	0.3	2.9	-0.2	4.7
CCOc1cccc(C2c3c(-c4ccccc4O)n[nH]c3C(=O)N2CCCO)c1 (centres undefined)	0.9	-3.9	-0.3	7.5
C#CCOc1cc(Br)c(/C=C2/NC(=O)NC2=O)cc1OCC	0.3	32.5*	-0.1	-6.3
CC1CCN(C2=NC(=O)/C(=C/c3ccccc3F)S2)CC1	-1.0	54.2*	0.2	22.9
COC(=O)CN1C(=S)N(C)C(=O)/C1=C/c1cc(OC)c(O)c(OC)c1	2.4	46.2*	0.0	26.8
Cc1cc(C)n(-c2ccccc2F)c(=O)c1C#N	1.2	-8.6	-0.1	1.2
COC1(C)N(c2ccc(C)cc2)CC(=Nc2ccc(C)cc2)N1c1ccc(C)cc1 (centres undefined)	0.9	38.0*	0.2	9.2
COc1ccccc1/C=C/c1nn2c(Cn3cnc4ccccc43)nnc2s1	0.6	47.9*	-0.1	0.5
CN1CCN(c2ccc(-c3cncc(/C=C/c4ccccc4)n3)cn2)CC1	0.0	41.2*	-0.1	-19.2
CCOc1cc(C(=O)Nc2sccc2C(N)=O)cc(OCC)c1OCC	1.3	36.4*	0.1	2.2
SMILES	GPR151 ag	TEAD-YAP block	FBW7 activator	MITF primary
COc1ccc(Nc2ccnc3c(-c4ccc(N)cc4)cnn23)cn1	0.3	37.4*	-0.4	17.0
c1ccc(-c2nc(NCc3nc4ccccc4[nH]3)c3ncn(-c4ccsc4)c3n2)cc1	-0.1	58.1*	0.0	7.0
COc1ccc(C(=O)NCCOc2ccccc2OC)cc1OC	-1.5	4.1	0.2	-1.1
Cc1cc(N(C)C)nc(NCCNC(=O)C(C)(C)Oc2ccc(Cl)cc2)n1	-1.7	32.2*	0.5	8.8
O=c1[nH]c2ccccc2nc1/C=C(\O)C(F)F	-0.1	4.3	-0.1	14.4
COc1cc(NC(=O)c2ccc3nc(-c4ccc(N5CCN(C)CC5)cc4)sc3c2)cc(OC)c1OC	-2.1	61.8*	0.3	10.8
Cc1ccc(NC(=O)CCc2nnc3ccc(N4CCC(C(N)=O)CC4)nn23)cc1	0.4	-2.6	-0.1	5.3
CC(=O)Nc1ccc(NC(=O)/C=C/C(=O)O)cc1Cl	0.3	0.5	0.4	14.3
CCc1ccc(C(=O)Nc2ccc(C(=O)O)cc2)cc1	-0.3	57.9*	0.1	9.5
